Measurements from PubChem BioAssay.
Calls of active or inactive are those of the source.

Columns and labels:
[1] = compound effects on lung adenocarcinoma cell viability – A549, calcein-AM fluorescence, 48 h, basal, profiling panel (AID 1162); conditions: higher = more signal
[2] = compound effects on differentiated 3T3-L1 adipocyte viability – cell-based, 3T3-L1 adipocytes, calcein-AM fluorescence, 48 h, basal, profiling panel (AID 1163); conditions: 3T3-L1 adipocytes viability, higher = more signal
[3] = compound effects on hepatocellular carcinoma cell viability – HepG2, calcein-AM fluorescence, 48 h, basal, profiling panel (AID 1164); conditions: higher = more signal
[4] = compound effects on multiple myeloma cell viability – MM1S, calcein-AM fluorescence, 48 h, basal, profiling panel (AID 1165); conditions: higher = more signal
[5] = calcein-AM signal in unstimulated myeloma cells – cell-based, calcein-AM fluorescence, 48 h, PK04 Diversity Set, profiling panel (AID 1166); conditions: RPMI8226 myeloma viability, higher = more signal;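 note: cells grown under basal conditions without added stimulus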
[6] = JC-1 mitochondrial signal, unstimulated HepG2 cells – cell-based, JC-1 fluorescence, 24 h, 100 nL compound, profiling panel (AID 1167); conditions: HepG2 mitochondrial potential, higher = more signal
[7] = JC-1 mitochondrial signal, unstimulated adipocytes – cell-based, JC-1 fluorescence, 3T3-L1 adipocytes, 24 h, 100 nL compound, profiling panel (AID 1168); conditions: JC-1 mitochondrial fluorescence, higher = more signal, called active from +8 up or from −8 down
[8] = JC-1 mitochondrial signal, unstimulated myeloma cells – cell-based, JC-1 fluorescence, RPMI8226, 24 h, 100 nL compound, profiling panel (AID 1169); conditions: JC-1 mitochondrial potential fluorescence, higher = more signal
[9] = JC-1 mitochondrial signal, unstimulated MM1S myeloma – cell-based, JC-1 fluorescence, 24 h, 100 nL compound, profiling panel (AID 1170); conditions: MM1S mitochondrial potential, higher = more signal
[10] = resazurin metabolic signal in A549 cells – cell-based, resazurin fluorescence, 24 h, PK04 Diversity Set, profiling panel (AID 1171); conditions: A549 viability, higher = more signal, called active from +8 up or from −8 down
Note: test concentration not given here.

Row | SMILES | z-score [1] | z-score [2] | z-score [3] | z-score [4] | z-score [5] | z-score [6] | z-score [7] | z-score [8] | z-score [9] | z-score [10]
1 | COc1cc2c(cc1O)C=[N+](Cc1cccc(OC(F)(F)F)c1)CC2 | 1.45 | 0.0197 | 1.2 | 1.25 | 0.346 | 1.01 | 0.0547 (inactive) | 0.145 | -0.471 | -1.68 (inactive)
2 | CN1C2C=C(CCCO)C(C3C(=O)N(C(N)=O)C(=O)C32)C1c1ccc(CN2CCCC2)cc1 (stereo not given) | -0.814 | -0.543 | -0.357 | 0.432 | -1.22 | -0.208 | -0.655 (inactive) | 0.234 | -0.137 | 0.0528 (inactive)
3 | O=C(NCc1ccccc1)[C@@]1(Cc2ccccc2)N=C(c2ccc(OCCCO)cc2)O[C@H]1c1ccccc1 | -2.86 | 0.967 | -2.26 | -1.42 | -3.32 | 1.19 | -0.357 (inactive) | -1.02 | -1.55 | -0.331 (inactive)
4 | CC[C@@H]1C=C(C(=O)O)[C@H](c2ccco2)N1S(=O)(=O)c1ccc(C)cc1 | -0.364 | -0.538 | 0.186 | -0.019 | -0.29 | -0.0247 | -1.25 (inactive) | 0.604 | -1.26 | -0.68 (inactive)
5 | C[N+](C)(C)CCCC[C@@H]1NC(=O)[C@@H]2C[C@H](C(=O)NCCCCCN)[C@H](c3cccc(OCCO)c3)N2C1=O | 1.53 | 0.698 | 1.45 | 0.423 | 0.16 | 1.03 | -0.117 (inactive) | 0.0947 | -0.198 | 0.0718 (inactive)
6 | C=C(COC)/C(=C/C[C@H](OC(=O)c1ccncc1)c1ccc(OCCO)cc1)c1cnc2ccccc2c1 | 1.54 | 0.317 | -0.303 | -1.98 | 0.0703 | -0.232 | -0.472 (inactive) | 0.147 | -0.799 | 0.67 (inactive)
7 | COc1ccc(C(O)C2C=CC3C(=O)N(C)C(=O)C3N2N2CCCCC2)c2ccccc12 (stereo not given) | -1.01 | -1.14 | -0.086 | -0.142 | 0.768 | -0.874 | -1.08 (inactive) | -0.0496 | 0.028 | -0.825 (inactive)
8 | O=C1NCC(=O)N2[C@@H]1C[C@@H](C(=O)O)[C@H]2c1cccc(OCCO)c1 | 0.278 | -0.856 | 0.662 | 0.301 | 0.362 | 2.32 | -0.16 (inactive) | 0.529 | -0.514 | -0.229 (inactive)
9 | O=C1c2ccccc2[C@](Cc2ccccc2I)(C(=O)NC2CC2)[C@H](c2ccc(CO)cc2)N1Cc1ccccc1 | 0.465 | -0.241 | -0.236 | -0.349 | -0.253 | 0.478 | 0.174 (inactive) | -0.679 | 0.00466 | 1.47 (inactive)
10 | COC(=O)C=C(CC(O)c1cccc(Cl)c1)OC (stereo not given) | 0.409 | 0.0036 | 1.01 | 0.892 | -0.221 | 0.456 | 0.705 (inactive) | -0.738 | -1.36 | -0.34 (inactive)
11 | COCCOC(=O)N1C(=O)[C@@]2(c3cc(C#CCCO)ccc31)[C@H](c1ccc(OCCO)cc1)N1[C@H](c3ccccc3)[C@H](c3ccccc3)OC(=O)[C@H]1[C@@H]2C(=O)N1CCN(c2ncccn2)CC1 | 0.559 | 0.344 | 0.479 | -1.32 | -0.713 | 0.503 | -0.138 (inactive) | -0.41 | -1.19 | 0.253 (inactive)
12 | O=C1[C@H]2C=C(Br)[C@H](C[C@@H]2OCCCCO)[C@@]12CO2 | -0.0982 | -1.26 | -0.141 | -0.723 | -2.13 | -1.48 | 0.026 (inactive) | -0.88 | -0.147 | -0.621 (inactive)
13 | COC(=O)c1c(CC[C@@H](CO)NC(=O)N2CCC[C@H]2Cn2cc(-c3ccccn3)nn2)oc(C(C)=O)c1C(=O)OC | -0.204 | 1 | -1.02 | 0.208 | 1.18 | -0.443 | -0.922 (inactive) | 0.859 | -0.475 | 0.133 (inactive)
14 | COc1ccc(COC2OC[C@]3(C)[C@H]4C5=C(CN3C(=O)OC(C)(C)C)[C@H](C)C(CO)C(CO)C5CC[C@@H]24)cc1 (stereo not given in full) | -0.963 | 0.627 | -0.0917 | 0.0355 | -1.17 | 1.24 | -0.685 (inactive) | 0.429 | 0.0993 | -1.34 (inactive)
15 | CCN(CC)c1ccc(N2CC=CC34O[C@@H]5/C=C\CCC(C)OC(=O)C5[C@H]3C(=O)N(C(CO)C(C)C)[C@@H]4C2=O)cc1 (stereo not given in full) | -0.0553 | -1.18 | 0.936 | 1.26 | -0.208 | 0.96 | -0.118 (inactive) | 0.0122 | 1.01 | 0.406 (inactive)
16 | CCOC1=C2C(CN(S(=O)(=O)c3ccc(C)cc3)C2c2ccc(C)cc2)C2C(=O)N(c3ccccc3)C(=O)C2C1 (stereo not given) | -0.592 | -0.843 | 0.58 | 0.729 | 0.285 | 0.247 | 1.2 (inactive) | 1.1 | -1.37 | -0.376 (inactive)
17 | CN1C(=O)C2C=CC(C(O)c3ccccc3)N(Nc3ccccc3)C2C1=O (stereo not given) | -1.3 | -0.559 | -0.761 | -1.4 | 0.362 | -1.69 | -0.441 (inactive) | 0.636 | -0.207 | -1.26 (inactive)
18 | CN1C(=O)[C@]2(Cc3ccccc3)N=C(c3ccc(OCCCO)cc3)O[C@@H]2c2ccccc21 | -1.55 | 1.71 | -1.68 | -1.76 | -4.34 | 0.288 | 0.686 (inactive) | -1.16 | -0.976 | -1.81 (inactive)
19 | O=C1OCCC/C=C\[C@H]2OC34C=CCN(Cn5nnc6ccccc65)C(=O)[C@H]3N(CCO)C(=O)[C@@H]4C12 (stereo not given in full) | 0.499 | 1.02 | -0.822 | 0.971 | -0.117 | 0.31 | 0.192 (inactive) | 0.656 | -0.345 | -0.66 (inactive)
20 | CC(C)(C)OC(=O)CC[C@@]1(C(N)=O)N=C(c2ccc(OCCCO)cc2)O[C@@H]1c1ccccc1 | 0.298 | -0.0721 | 0.105 | 0.0092 | 0.658 | -0.318 | -0.191 (inactive) | 0.919 | -0.0322 | 0.293 (inactive)
21 | CN1C(=O)C2C=CC(C(O)c3cccs3)N(Nc3ccccc3)C2C1=O (stereo not given) | -0.439 | -0.612 | -0.436 | -1.64 | -0.535 | -0.693 | -0.841 (inactive) | -0.0836 | -0.528 | -0.654 (inactive)
22 | CN1C(=O)C2C=CC(C(O)c3ccc(-c4ccccc4)s3)N(N(c3ccccc3)c3ccccc3)C2C1=O (stereo not given) | 0.281 | -0.905 | 0.391 | -0.616 | 0.275 | 0.748 | -1.98 (inactive) | -1.05 | -0.434 | -0.434 (inactive)
23 | COc1ccc(C(O)C2C=CC3C(=O)N(c4ccccc4)C(=O)C3N2Nc2ccc(C(C)C)cc2)cc1OCc1ccccc1 (stereo not given) | 0.997 | -1.42 | 0.915 | -0.737 | -0.63 | -0.318 | -0.116 (inactive) | -0.427 | -0.173 | -0.193 (inactive)
24 | CCOC(=O)C[C@H]1[C@H](OC(=O)c2ccc(C(=O)c3ccccc3)cc2)[C@@H](NC(=O)c2ccc(-c3ccccc3)cc2)c2cc(OCCCO)ccc2N1C(=O)c1ccccc1 | -0.56 | 0.734 | 0.2 | -0.821 | 0.134 | 1 | -0.136 (inactive) | 0.884 | -0.117 | -0.31 (inactive)
25 | O=C1O[C@H](c2ccccc2)[C@H](c2ccccc2)N2[C@H]1[C@@H](C(=O)NC[C@H](O)c1ccccc1)[C@]1(C(=O)Nc3ccccc31)[C@H]2c1ccc(OCCO)cc1 | -0.425 | 1.61 | -1.41 | -2.53 | -3.09 | -2.29 | 1.95 (inactive) | -1.21 | -1.21 | -0.333 (inactive)
26 | CCCCCC1=C2CNC(CCC)(C(=O)OC)C=C2C(C)C1=O (stereo not given) | -1.22 | -0.388 | 0.62 | 0.0829 | -0.282 | -0.24 | -0.283 (inactive) | -0.18 | -1.13 | -0.606 (inactive)
27 | O=C1OCC=C[C@H]2OC34C=CCN(c5ccc6ccccc6c5)C(=O)[C@H]3N(CCCCCCO)C(=O)[C@@H]4[C@@H]12 (stereo not given in full) | 0.429 | -0.358 | 0.878 | 1.38 | -0.0053 | 0.631 | 0.613 (inactive) | -0.979 | 0.469 | 0.61 (inactive)
28 | O=C1OCCC=C[C@H]2OC34C=CCN(CCN5CCOCC5)C(=O)[C@H]3N(CCCCCCO)C(=O)[C@@H]4C12 (stereo not given in full) | 0.758 | -3.63 | 0.821 | 1.32 | 0.477 | 1.07 | -0.347 (inactive) | 0.0953 | 0.341 | 0.459 (inactive)
29 | C=C(CCCC)C(=O)CC[C@@H](OC(=O)c1cccnc1)c1ccc(CO)o1 | 0.274 | 0.149 | 0.909 | -0.238 | -0.156 | -1.35 | -0.123 (inactive) | 0.736 | -0.0347 | -0.192 (inactive)
30 | C#CCN(Cc1ccccc1Br)C(/C=C/c1ccccc1)CO (stereo not given) | -3.65 | -0.011 | -3.95 | -3.26 | -4.12 | -2.83 | 0.165 (inactive) | -1.2 | -1.21 | -0.411 (inactive)
